# Over roughly 5,800 sequences, “enrichment r” has its median near 0.68; the highest 2% begin near 11. Not all results are given here.
# T1: UNK ZnF1-6 (called full-length) (human, UniProt Q9C0B0 30-357)
# T1 sequence: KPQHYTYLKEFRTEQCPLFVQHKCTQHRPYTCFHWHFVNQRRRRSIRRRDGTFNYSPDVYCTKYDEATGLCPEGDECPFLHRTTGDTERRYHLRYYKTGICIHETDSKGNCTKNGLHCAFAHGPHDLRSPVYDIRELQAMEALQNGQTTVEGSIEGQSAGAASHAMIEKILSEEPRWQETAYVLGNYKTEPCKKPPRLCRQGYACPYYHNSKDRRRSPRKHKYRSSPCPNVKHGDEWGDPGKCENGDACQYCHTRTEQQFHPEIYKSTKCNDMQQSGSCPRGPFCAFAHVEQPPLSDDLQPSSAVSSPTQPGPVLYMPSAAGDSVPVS
# B1: ENSG00000198589:be:win_3501|CDS|ENSG00000198589|bound_else_gene|NA|bound_elsewhere_windowed (ssRNA)
# RNA: GGGAGUUCUACAGUCCGACGAUCUGAUACUGAAACUCAAGAUUCUAAAGAUUCUGGAAUUCAGACUAUGACAGCAUCAGGGUCUUCAGCUAUGUCACCAGAAACUACUGUUUCCCAAAUAGCUGUAGAAUCAGACCUUGGUCACAACAGAGGAUUGAGCAUCA
# B2: chr5:136975339:136975545:-|3pUTR|ENSG00000152377|msi1|total|mutant (ssRNA)
# RNA: GGGAGUUCUACAGUCCGACGAUCAGAGCCCAUCAAAUCCUGAGUGUCAGUUUGUUGUCCCUAUUGCCGAUGAAACCGUGAUGCCGCAAAAACCCCGUAAAUUCUGAAUGCUUUUCCACGCCGACUUAUCUGGAAUGUGAACACCAACAGAGGAUUGAGCAUCA
# B3: chr3:124966548:124966651:-|3pUTR|ENSG00000173706|unk|total|mutant (ssRNA)
# RNA: GGGAGUUCUACAGUCCGACGAUCAGGAAGAAUGCAAAGUUCAGUAUUUCAAUACUUUGUAUUUUACUUGAAAUUACCCUCCGCCGCAUCUUUUUUUUCCUGUCUGAAAGCUUUUGUGUGGAUGAGAAGGGACAUUUCAUUUCCCAACAGAGGAUUGAGCAUCA
# B4: ENSG00000124766:be:win_801|CDS|ENSG00000124766|bound_else_gene|NA|bound_elsewhere_windowed (ssRNA)
# RNA: GGGAGUUCUACAGUCCGACGAUCCUCGGCCUCCGCCUCCUCGGCAGCCUCGGCCUCCGCAGCGCUCGCGGCCCCGGGCAAGCACCUGGCGGAGAAGAAGGUGAAGCGCGUCUACCUGUUCGGCGGCCUGGGCACGUCGUCGUCCAACAGAGGAUUGAGCAUCA
# B5: ENSG00000101945:stop:overlap|stop_codon|ENSG00000101945|stop_codon|NA|stop_codon (ssRNA)
# RNA: GGGAGUUCUACAGUCCGACGAUCAGAAGCGGGUCCGUAUUGAAUGCAAGUGUGGGACUGAGUCCUGCCGCAAAUACCUCUUCUAGCCCUUAGAAGUCUGAGGCCAGACUGACUGAGGGGGCCUGAAGCUACAUGCACCUCCCCCAACAGAGGAUUGAGCAUCA
# B6: chr12:24812577:24812678:-|3pUTR|ENSG00000060982|msi1|FALSE|unique (ssRNA)
# RNA: GGGAGUUCUACAGUCCGACGAUCAUCCAAAGGAGCUUUUUCCUUAUUCUGUCAAGCAUUGAGAUCUUCUUCAGCUUUCAAUGUAGUUGCUAAAUACAAAUAAUGCUACUAGGUAGUGACUAAAUAUAGCAAACACUUCAUCAGCAACAGAGGAUUGAGCAUCA
# B7: chr10:22535117:22535218:-|3pUTR|ENSG00000150867|unk|FALSE|unique (ssRNA)
# RNA: GGGAGUUCUACAGUCCGACGAUCAAGGUACACAUACAUUAUUUGAGUAACUGUUUCCUUGGGGGCCAAUCUGUGUAUGCUUUUAGAAGUUUACAGAAUGCUUUUAUUUUUGUCUAUAACAAACAGUCUGUCAUUUAUUUCUGUCAACAGAGGAUUGAGCAUCA
# B8: chr9:76611375:76614569:-|three_prime_utr|ENSG00000106772|control|control|control (ssRNA)
# RNA: GGGAGUUCUACAGUCCGACGAUCAUGUUACCUUUUUCCACUUUGCACUACCUGGUGCCAUUCUAAAUUUCUAAGGGGAAAAAUAGAAAGUUUGUUUACUCUUAAGAUAUUUUAUGAAAUUGUGUGUACUUUCCUAUUUUGCCACAACAGAGGAUUGAGCAUCA
# B9: chr12:131960804:131960905:+|CDS|ENSG00000183495|unk|total|mutant (ssRNA)
# RNA: GGGAGUUCUACAGUCCGACGAUCCCCUCAGCAAGCCCGUCGGCACCCCAGUCUCCCAGUUAUCAAAUACAGCAGCUGAUGAACCGGAGCCCUGCAACCGGGCAGAACGUGAACAUCACCCUGCAGAGCGUGGGCCCUGUCGUCCAACAGAGGAUUGAGCAUCA
# B10: chr1:154944474:154944574:-|3pUTR|ENSG00000163346|msi1_unk|FALSE|overlapping (ssRNA)
# RNA: GGGAGUUCUACAGUCCGACGAUCUCGAGGCCCAGCACGAGGACUUACCCUGGGGUUUUGUUAGGUUUGGAAGCAGCUGUCCCUAGGGGGUGAAGUCCCCCCCCUUUUUUUUUUUACCCCUGCUUCUCCCACGGCUUCACCUCCCAACAGAGGAUUGAGCAUCA
# B11: chr7:32869766:32869881:-|CDS|ENSG00000170852|unk|FALSE|bound_elsewhere (ssRNA)
# RNA: GGGAGUUCUACAGUCCGACGAUCAUGUACUGUUAUUUUCCAAGGUCUGACUCAUGGGUAGAAAUGGCCAUGAGACAGACUAGUAGGUCCUUUGCUUCAGCUGCAGCUUUUGGUGAUAAAAUUUUCUAUAUUGGAGGGUUGCAUCAACAGAGGAUUGAGCAUCA
# B12: chr2:42682433:42682535:+|CDS|ENSG00000057935|unk|FALSE|unique (ssRNA)
# RNA: GGGAGUUCUACAGUCCGACGAUCUCACGCUAUGGAUACAUUGUAUAGACACAGCUAUGAUUUGAGCAGUGCCAUUAGUGUCUUAGUACCACUCGGAGGACCUGUUUUAUGCAGAGAUGAAAUGGAGGAAUGGUCAGCCUCUGACAACAGAGGAUUGAGCAUCA
# B13: chr1:64832709:64832810:+|3pUTR|ENSG00000162437|msi1|total|mutant (ssRNA)
# RNA: GGGAGUUCUACAGUCCGACGAUCACAGCCCGAAAGUUUAAGGUAAUUUCUAAGUAUACUACCUAUAAGUAACUGAUAAGAAUCCGGCAUCAUUCAGUGAUACCGCAGAUGACUAAUGGGUUUUUCAGGCCCUGCACUUCUCUUCAACAGAGGAUUGAGCAUCA
# B14: chr7:16784014:16784129:+|3pUTR|ENSG00000106537|msi1_unk|total|mutant (ssRNA)
# RNA: GGGAGUUCUACAGUCCGACGAUCGAUAAUUUACUUGCCGUCUUUUAUGAUUACACCAAUGUAUUCCCGAAACCGUUAUGUCUCCGGAAAUUGUGGUUUAAUUUUUGACUUUUACAGGUAAGUGCAAAGGAGAAGUGGUUUCAUCAACAGAGGAUUGAGCAUCA
# B15: chr8:79641408:79641533:+|CDS|ENSG00000104435|unk|total|mutant (ssRNA)
# RNA: GGGAGUUCUACAGUCCGACGAUCCCAGGCUUUUGAGCUGAUCUUGAAGCCACCAUCUCCUAUCUCAGAAGCCCCACGAACUUCCGCUUCUCCAAAGAAGAAAGACCUGUCCCUGGAGGAGAUCCAGAAGAAACUGGAGGCUGCCAACAGAGGAUUGAGCAUCA
# B16: ENSG00000107863:be:win_6101|3pUTR|ENSG00000107863|bound_else_gene|NA|bound_elsewhere_windowed (ssRNA)
# RNA: GGGAGUUCUACAGUCCGACGAUCGCAAGGUAUUUGUUGCAACUUACUACAUAGCAUAUACCCAAAAUCACUGAAGAAAAUCGCUGGCAUCAGUGUGCAGCAAAUUUGUUCUUUUGGUUUCAUCACUAACAAAAGUGCCUCAUCCAACAGAGGAUUGAGCAUCA
# B17: chr14:102081487:102081564:-|3pUTR|ENSG00000080824|msi1_unk|FALSE|overlapping (ssRNA)
# RNA: GGGAGUUCUACAGUCCGACGAUCGAAGAUAAGAUUUCUGUCUACUAAGUGAUGCUGUGAUACCUUAGGCACUAAAGCAGAGCUAGUAAUGCUUUUUGAGUUUCAUGUUGGUUUAUUUUCACAGAUUGGGGUAACGUGCACUGUCAACAGAGGAUUGAGCAUCA
# B18: chr14:54957033:54957204:-|CDS|ENSG00000198554|control|control|control (ssRNA)
# RNA: GGGAGUUCUACAGUCCGACGAUCGCACGUUCAACUAAUAUUUUAGACAAUAUGGGCAAAUCAUCCAAGAAAUCCACUGCACUUAGUCGAACUACAAAUAAUGAAAAGUCUCCCAUUAUAAAGCCUCUGAUUCCAAAGCCGAAGCAACAGAGGAUUGAGCAUCA
# B19: chrX:55006554:55006655:+|CDS|ENSG00000169188|unk|FALSE|unique (ssRNA)
# RNA: GGGAGUUCUACAGUCCGACGAUCAGGGCGCAAGUGGAUGGACAGCUUGCUCAGUAACUUGGGGUGCCAGUCUGCCUCUCAUGUAGGGCCCUUCAUCGAUAGCUACCGCUGCUUCCAACCAAAGCAGGAGGGGGCCUUCACCUGCAACAGAGGAUUGAGCAUCA
# B20: chrX:112630647:112631419:-|three_prime_utr|ENSG00000182508|control|control|control (ssRNA)
# RNA: GGGAGUUCUACAGUCCGACGAUCAGAAGAUUGGAGAGGGUGGGAAAGGGGAGGAGGGAGCCCUGAAAAGAGGUACUAAGGAUUAGGCCAUUUGUCAUCUGACUGUCAUUAGCAUAGCCUAGUGUUUGCAUGCUUUUUAAACUACAACAGAGGAUUGAGCAUCA
# B21: chr1:173887777:173887878:+|3pUTR|ENSG00000185278|unk|FALSE|unique (ssRNA)
# RNA: GGGAGUUCUACAGUCCGACGAUCAAAGAGAUUUGGCAGAGGGACAGGUUGUACCUGCACUGGUGAACCAUCUGUGAGAAUGUUAGUCAUGUGCUCCUUUCCUGAGAUUGCUUUGUGGUAUGUGAAAAGGUGGGUAGAAAAGAACAACAGAGGAUUGAGCAUCA
# B22: chr1:93180074:93180188:-|CDS|ENSG00000117500|unk|FALSE|bound_elsewhere (ssRNA)
# RNA: GGGAGUUCUACAGUCCGACGAUCCUGGCCGCUCUGCCUCCGGUGCUGCUGCCUGGGGCGGCCGGCUUCACACCUUCCCUCGAUAGCGACUUCACCUUUACCCUUCCCGCCGGCCAGAAGGAGUGCUUCUACCAGCCCAUGCCCCAACAGAGGAUUGAGCAUCA
# Molecular target: T1, UNK ZnF1-6 (called full-length)
# Assay: nsRBNS (natural sequence RNA bind-n-seq); RBNS binding buffer (assumed for nsRBNS): 25 mM Tris pH 7.5, 150 mM KCl, 3 mM MgCl2, 0.01% Triton X-100, 500 ug/ml BSA, 20 U/ml SUPERase-In, 4 C; UNK is unkempt and MSI1 is Musashi-1; names of the RNAs are library labels; protein concentration not given here; high values mean tight binding
row,Binder,binding signal [enrichment R]
1,B1,0.311
2,B2,0.528
3,B3,0.473
4,B4,0.655
5,B5,0.806
6,B6,0.559
7,B7,0.472
8,B8,0.818
9,B9,1.09
10,B10,1.37
11,B11,0.714
12,B12,0.747
13,B13,0.244
14,B14,0.435
15,B15,0.67
16,B16,0.567
17,B17,0.375
18,B18,1.02
19,B19,0.87
20,B20,1.14
21,B21,0.823
22,B22,1.1

# Reference: publication PMC12136788
